Experiment [1] deals with Cytochrome P450 2C19 (Homo sapiens) (UniProt P33261). As to the kind of experiment: Cytochrome P450 Family 2 Subfamily C Member 19 (CYP2C19) small molecule antagonists: luciferase reporter qHTS assay (AID 1671197). Further: nearly all actives have a fitted effect of over 65% in size. Further: potency means the concentration at half of the fitted maximal effect. On activity change, negative = inhibition: series mostly up to about 120 µM. The gist of the method: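 Inhibition of CYP2C19 was scored from loss of luminescence in a P450-Glo proluciferin substrate assay, NADPH-started and run 1 h at 37C, with ketoconazole as positive control.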
In general terms: Reporter assays use an easily measured gene product as a stand-in for the process of interest.

For experiment [2], the target named is Cytochrome P450 2C9 (Homo sapiens) (UniProt P11712). Briefly: Cytochrome P450 Family 2 Subfamily C Member 9 (CYP2C9) small molecule antagonists: luciferase reporter qHTS assay (AID 1671198). Further: nearly all actives have a fitted effect of over 50% in size. Further: potency means the concentration at half of the fitted maximal effect. On activity change, negative = inhibition: series mostly up to about 120 µM. In a few lines:
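Enzyme-substrate mix preincubated with compound 10 min at room temperature; reaction started with NADPH regeneration solution, 1 h 37C. Luminescent luciferin product read after 20 min detection reagent.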

Experiment [3] deals with Cytochrome P450 1A2 (Homo sapiens) (UniProt P05177). Briefly: Cytochrome P450 Family 1 Subfamily A Member 2 (CYP1A2) small molecule antagonists: luciferase reporter qHTS assay (AID 1671199). Further: nearly all actives have a fitted effect of over 50% in size. Further: potency means the concentration at half of the fitted maximal effect. On activity change, negative = inhibition: series mostly up to about 120 µM. The gist of the method: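 Human CYP1A2 activity measured with a P450-Glo proluciferin substrate; compounds in DMSO preincubated 10 min at room temperature with enzyme-substrate mix, then NADPH regeneration system added for 1 h. Luciferin detection reagent, 20 min, luminescence read.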

In experiment [4] the target is Voltage-gated inwardly rectifying potassium channel KCNH2 (Homo sapiens) (UniProt Q12809). Briefly: Human Ether-a-go-go-Related Gene (hERG) channel small molecule antagonists: fluorescence cell-based qHTS assay (AID 1671200).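 Further: hERG-expressing U2OS cells given a thallium stimulus after FluxOR II dye loading; series mostly up to about 77 µM; nearly all actives have a fitted effect of over 50% in size.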 The gist of the method: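 In this thallium-flux screen, overnight-cultured U2OS cells bearing the channel are dye-loaded in darkness for an hour, rested 10 min at room temperature, and then monitored kinetically at 480/540 nm for two minutes post-stimulus.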
In general terms: Block of hERG is tested as a sign of cardiac risk.

Experiment [5] addresses Cytochrome P450 3A4 (Homo sapiens) (UniProt P08684). As to the kind of experiment: Cytochrome P450 Family 3 Subfamily A Member 4 (CYP3A4) small molecule antagonists: luciferase reporter qHTS assay (AID 1671201). Further: nearly all actives have a fitted effect of over 50% in size. Further: potency means the concentration at half of the fitted maximal effect. On activity change, negative = inhibition: series mostly up to about 120 µM. The gist of the method: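 CYP3A4 activity was followed with a P450-Glo proluciferin substrate. Test compounds in DMSO were preincubated 10 min; NADPH regeneration then ran 1 h, and light output was read 20 min after detection reagent.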

Values joined by “and” are separate entries in the source; they are usually repeats but may differ in a detail not shown here. Equal entries are not always repeated. Results filed as inconclusive are left out. A structure can be active in one record and inactive in another. Active and inactive are the calls of the source. The call rests on the fitted dose curve; in most records, active means well fitted curve in the direction sought with a large enough effect in the repeat runs; inconclusive means weak or mixed curves; inactive means no such curve, though single readings can be large; an effect the other way counts as inactive or inconclusive.
On the % scale 0 is the no-effect control and ±100 the full control effect.

Chain of Cytochrome P450 2C19 (Homo sapiens) (P33261 whole entry, looked up): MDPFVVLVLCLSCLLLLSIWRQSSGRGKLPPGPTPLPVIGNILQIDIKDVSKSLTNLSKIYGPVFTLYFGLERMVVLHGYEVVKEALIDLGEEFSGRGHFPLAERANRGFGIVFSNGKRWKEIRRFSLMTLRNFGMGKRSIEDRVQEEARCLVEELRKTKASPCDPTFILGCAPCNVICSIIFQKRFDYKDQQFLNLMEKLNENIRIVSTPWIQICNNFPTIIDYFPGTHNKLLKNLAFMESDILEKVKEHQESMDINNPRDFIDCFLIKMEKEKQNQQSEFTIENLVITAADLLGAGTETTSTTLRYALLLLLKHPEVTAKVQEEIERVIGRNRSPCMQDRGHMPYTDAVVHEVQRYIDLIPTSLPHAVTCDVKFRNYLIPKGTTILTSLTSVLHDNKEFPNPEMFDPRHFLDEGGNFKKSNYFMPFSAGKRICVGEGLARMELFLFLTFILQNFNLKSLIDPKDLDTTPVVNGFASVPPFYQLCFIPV
Chain of Cytochrome P450 2C9 (Homo sapiens) (P11712 whole entry, looked up): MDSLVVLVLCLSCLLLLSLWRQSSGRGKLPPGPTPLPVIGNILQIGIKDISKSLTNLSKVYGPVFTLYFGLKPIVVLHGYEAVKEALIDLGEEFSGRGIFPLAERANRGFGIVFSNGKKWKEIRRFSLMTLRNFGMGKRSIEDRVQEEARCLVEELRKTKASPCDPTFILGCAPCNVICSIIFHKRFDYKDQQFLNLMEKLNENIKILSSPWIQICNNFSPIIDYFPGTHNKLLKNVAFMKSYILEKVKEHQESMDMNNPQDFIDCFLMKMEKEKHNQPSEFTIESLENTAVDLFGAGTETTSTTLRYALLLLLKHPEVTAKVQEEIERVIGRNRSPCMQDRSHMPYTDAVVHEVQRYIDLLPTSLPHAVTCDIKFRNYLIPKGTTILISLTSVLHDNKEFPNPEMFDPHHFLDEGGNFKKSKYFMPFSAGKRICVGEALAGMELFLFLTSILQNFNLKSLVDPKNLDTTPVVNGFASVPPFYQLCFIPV
Chain of Cytochrome P450 3A4 (Homo sapiens) (P08684 whole entry, looked up): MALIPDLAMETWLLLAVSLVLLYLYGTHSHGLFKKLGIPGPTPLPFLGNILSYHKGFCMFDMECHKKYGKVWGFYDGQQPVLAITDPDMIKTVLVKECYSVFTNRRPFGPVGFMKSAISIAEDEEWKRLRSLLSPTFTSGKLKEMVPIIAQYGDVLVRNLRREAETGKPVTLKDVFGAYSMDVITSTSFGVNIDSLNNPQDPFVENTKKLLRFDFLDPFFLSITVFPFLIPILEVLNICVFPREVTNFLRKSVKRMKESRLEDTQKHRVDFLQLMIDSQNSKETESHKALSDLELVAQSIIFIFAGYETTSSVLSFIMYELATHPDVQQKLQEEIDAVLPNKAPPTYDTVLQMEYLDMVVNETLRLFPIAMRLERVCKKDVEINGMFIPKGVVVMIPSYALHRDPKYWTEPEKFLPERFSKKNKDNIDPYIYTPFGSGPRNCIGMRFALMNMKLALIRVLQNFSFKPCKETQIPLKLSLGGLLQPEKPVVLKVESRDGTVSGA
Chain of Voltage-gated inwardly rectifying potassium channel KCNH2 (Homo sapiens) (Q12809 whole entry, looked up): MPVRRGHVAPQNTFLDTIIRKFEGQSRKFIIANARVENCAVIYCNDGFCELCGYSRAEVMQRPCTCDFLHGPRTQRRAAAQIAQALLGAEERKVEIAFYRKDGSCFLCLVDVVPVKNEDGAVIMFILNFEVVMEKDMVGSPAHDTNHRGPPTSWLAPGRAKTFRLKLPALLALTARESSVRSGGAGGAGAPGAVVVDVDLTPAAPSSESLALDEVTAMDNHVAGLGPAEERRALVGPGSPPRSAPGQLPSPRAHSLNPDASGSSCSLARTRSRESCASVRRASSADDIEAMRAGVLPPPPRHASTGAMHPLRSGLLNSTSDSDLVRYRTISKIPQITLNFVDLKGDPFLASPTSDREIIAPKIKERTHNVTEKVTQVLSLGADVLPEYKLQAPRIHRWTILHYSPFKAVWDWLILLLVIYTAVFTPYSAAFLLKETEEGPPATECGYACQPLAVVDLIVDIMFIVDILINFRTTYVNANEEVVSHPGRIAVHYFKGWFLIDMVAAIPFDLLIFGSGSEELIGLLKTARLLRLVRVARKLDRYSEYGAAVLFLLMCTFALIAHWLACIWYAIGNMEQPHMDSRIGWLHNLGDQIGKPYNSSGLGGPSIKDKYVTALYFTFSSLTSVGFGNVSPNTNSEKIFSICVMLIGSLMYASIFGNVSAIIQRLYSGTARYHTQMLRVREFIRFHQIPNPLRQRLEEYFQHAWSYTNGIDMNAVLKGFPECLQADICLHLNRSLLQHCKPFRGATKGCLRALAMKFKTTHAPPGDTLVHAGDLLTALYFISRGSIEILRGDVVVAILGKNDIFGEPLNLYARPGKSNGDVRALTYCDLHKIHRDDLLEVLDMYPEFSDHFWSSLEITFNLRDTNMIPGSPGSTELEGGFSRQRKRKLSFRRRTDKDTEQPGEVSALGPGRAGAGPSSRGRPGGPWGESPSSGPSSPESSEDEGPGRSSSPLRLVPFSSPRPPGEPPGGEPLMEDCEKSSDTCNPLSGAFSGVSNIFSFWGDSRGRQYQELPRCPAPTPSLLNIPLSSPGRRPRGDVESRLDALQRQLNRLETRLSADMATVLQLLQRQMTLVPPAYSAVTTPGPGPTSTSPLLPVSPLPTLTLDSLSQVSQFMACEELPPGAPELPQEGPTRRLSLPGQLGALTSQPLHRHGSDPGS
Chain of Cytochrome P450 1A2 (Homo sapiens) (P05177 whole entry, looked up): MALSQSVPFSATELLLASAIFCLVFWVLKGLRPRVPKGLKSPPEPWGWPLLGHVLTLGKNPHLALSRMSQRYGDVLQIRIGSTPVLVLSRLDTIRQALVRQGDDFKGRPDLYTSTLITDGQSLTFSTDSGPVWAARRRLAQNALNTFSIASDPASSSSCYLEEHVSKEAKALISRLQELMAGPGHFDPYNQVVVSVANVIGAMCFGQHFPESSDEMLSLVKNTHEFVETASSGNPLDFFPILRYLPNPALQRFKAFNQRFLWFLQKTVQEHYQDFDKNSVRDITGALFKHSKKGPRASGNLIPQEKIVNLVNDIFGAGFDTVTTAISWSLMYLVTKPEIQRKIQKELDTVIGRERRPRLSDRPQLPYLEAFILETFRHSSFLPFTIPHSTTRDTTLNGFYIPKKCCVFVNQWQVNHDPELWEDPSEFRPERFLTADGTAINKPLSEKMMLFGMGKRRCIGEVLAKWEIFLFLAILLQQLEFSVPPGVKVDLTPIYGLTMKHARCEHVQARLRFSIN

For `NCCNCCNCCNCCN`, the Potency in experiment [1] is 63 µM (active). The activity change, negative = inhibition in experiment [1] was 36.2% [at 10.5 µM] (inactive); in experiment [2] it was 8.07% [at 10.5 µM] (inactive); in experiment [3], 8.65% [at 10.5 µM] (inactive). The Potency result in experiment [4] and in experiment [5] was “inactive” throughout.
As for `O=S(=O)(O)c1cc(S(=O)(=O)O)c2c(N=Nc3ccccc3)c(O)ccc2c1`, the Potency in experiment [1] was 71.3 µM (active) and inactive. The Potency result in experiment [2], in experiment [3], in experiment [4] and in experiment [5] was “inactive” throughout.
In the case of `C=C1CC[C@H](O)CC1=C/C=C1\CCC[C@]2(C)[C@@H]([C@H](C)/C=C/[C@H](C)C(C)C)CC[C@@H]12`, the Potency in experiment [1] is 35.3 µM (active) and 25.2 µM (active).
In the case of `S=c1nc[nH]c2nc[nH]c12`, the Potency in experiment [1] is 69.2 µM (active) and 30.9 µM (active); in experiment [2], 34.7 µM (active). In addition, the Potency entry in experiment [3], in experiment [4] and in experiment [5] was “inactive” in each case.
Take `CC1Cc2ccccc2N1NC(=O)c1ccc(Cl)c(S(N)(=O)=O)c1` (stereo not given): the Potency result in experiment [1], in experiment [2] and in experiment [3] was “inactive” each time.
Consider `CC#C[C@]1(O)CC[C@H]2[C@@H]3CCC4=CC(=O)CCC4=C3[C@@H](c3ccc(N(C)C)cc3)C[C@@]21C`, for which the Potency in experiment [1] is 20 µM (active); in experiment [2], 2.24 µM (active) and 2.75 µM (active). The Potency result in experiment [3] was “inactive”.
Take `CCCCCC/C=C/CCCCCCCC(=O)O`: the Potency entry in experiment [1], in experiment [2], in experiment [3], in experiment [4] and in experiment [5] was “inactive” in each case.
Turning to `CC(C)(N=C=O)c1cccc(C(C)(C)N=C=O)c1`, the Potency in experiment [1] is 79.1 µM (active) and inactive; in experiment [5], 2.81 µM (active) and 7.96 µM (active). Also, the Potency result in experiment [2], in experiment [3] and in experiment [4] was “inactive” throughout.
For `O=c1c(-c2ccc(O)cc2)coc2cc(O)ccc12`, the Potency was 49.8 µM (active) in experiment [1]; 280 nM (active) and 159 nM (active) in experiment [2]; 31.4 µM (active) and 39.9 µM (active) in experiment [3]. In experiment [4], the Potency result is “inactive”.
Take `CC(C)(C)C1CCC(O)CC1` (stereo not given): the Potency in experiment [1] was 32.2 µM (active) and inactive; in experiment [3], 72 µM (active) and inactive. Moreover, the Potency entry in experiment [2], in experiment [4] and in experiment [5] was “inactive” in each case.
Turning to `C=CC(=O)OCCCCCCCC(C)C`, the Potency entry in experiment [1], in experiment [2], in experiment [3], in experiment [4] and in experiment [5] was “inactive” throughout.
For `C=C(C)C(=O)OCCC[Si](OC)(OC)OC`, the Potency was 22.2 µM (active) in experiment [1]; 15.7 µM (active) in experiment [2]; 3.14 µM (active) and 63.3 µM (active) in experiment [5]. The Potency entry in experiment [3] and in experiment [4] was “inactive” in each case.
As for `CCOC(=O)[C@H](CCc1ccccc1)N[C@@H](C)C(=O)N1Cc2ccccc2C[C@H]1C(=O)O`, the Potency is 35.8 µM (active) and inactive in experiment [1]; 8.02 µM (active) and 12.3 µM (active) in experiment [2]. For the same molecule, the Potency entry in experiment [3] and in experiment [4] was “inactive” each time.
In the case of `O=C(c1cc(O)c(O)c(O)c1)c1ccc(O)c(O)c1O`, the Potency in experiment [1] was 15.9 µM (active) and 31.7 µM (active); in experiment [2], 3.16 µM (active) and 50.2 µM (active) and inactive; in experiment [3] it was 39.8 µM (active) and 39.9 µM (active) and inactive. Also, the Potency result in experiment [4] and in experiment [5] was “inactive” in each case.
On to `COCC(=O)O`, for which, in experiment [1], the Potency was 73 µM (active) and inactive. Besides, the Potency entry in experiment [2], in experiment [3], in experiment [4] and in experiment [5] was “inactive” in each case.
As for `O=C1CCCCC1`, the Potency in experiment [1] was 74.6 µM (active) and inactive. Also, the Potency result in experiment [2], in experiment [3], in experiment [4] and in experiment [5] was “inactive” throughout.
`CCCCOCCOCCOC(=O)CCCCC(=O)OCCOCCOCCCC`: the Potency in experiment [1] is 22.5 µM (active) and 22.4 µM (active); in experiment [2] it was 11.3 µM (active) and 17.8 µM (active); in experiment [5], 20.1 µM (active) and 31.7 µM (active). Further, the Potency entry in experiment [3] and in experiment [4] was “inactive” throughout.
Take `Nc1cc(-c2ccncc2)c[nH]c1=O`: the Potency was 8.94 µM (active) and 3.89 µM (active) in experiment [1]; 14.2 µM (active) and 12.3 µM (active) in experiment [2]; 35.6 µM (active) in experiment [3]. Further, the Potency result in experiment [4] is “inactive”.
With `NCc1cccc(CN)c1`, the Potency in experiment [1] was 36.6 µM (active) and 31.7 µM (active); in experiment [2], 36.6 µM (active) and 39.9 µM (active); in experiment [3], 35.6 µM (active); in experiment [5], 36.6 µM (active) and 2.83 µM (active). In addition, the Potency result in experiment [4] is “inactive”.
As to `CCCCC(CC)COC(=O)CCCCCCCC(=O)OCC(CC)CCCC` (stereo not given), the Potency in experiment [1] is 7.96 µM (active) and inactive; in experiment [2], 31.7 µM (active) and inactive; in experiment [3], 35.6 µM (active) and inactive; in experiment [5], 5.64 µM (active) and inactive. Moreover, the Potency entry in experiment [4] is “inactive”.
In the case of `O=C1O[C@H](CO)[C@@H](O)[C@H](O)[C@H]1O`, the Potency result in experiment [1], in experiment [2], in experiment [3], in experiment [4] and in experiment [5] was “inactive” throughout.

The record behind these values is PubChem BioAssay (Tox21).
